Bioassay records as filed in PubChem.
KinaseGlo FLuc – Counterscreen for Luciferase (Kinase-Glo TM) Inhibition; Luciferin 4-monooxygenase (Photuris pensylvanica), Q27757; Kinase-Glo luciferase, ATP luminescence, 8 min; Potency, µM (highest dose often 38.3 µM), inactives show top-dose activity change, negative = inhibition, actives largely listed as inhibitors; 200,000 compounds, 0.28% hits; AID 1379, 2008; note: % is set by controls: 0 for no effect and ±100 for the full control effect; nearly all actives have a fitted effect of over 60% in size
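Light output from Kinase-Glo luciferase with luciferin and 10 uM ATP in 50 mM imidazole pH 7.2, KCl, MgCl2, Tween 20, BSA; compound pin-delivered, 8-min ambient incubation, then luminescence read.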
Rab9 promoter act – qHTS Assay for Rab9 Promoter Activators | Potency, µM (doses to about 9.22 µM), inactives show top-dose activation, negative = inhibition, hits mostly activators | 320,000 compounds, 2.8% hits | Huh7 Rab9 promoter-luciferase reporter, luminescence, 24 h | AID 485297, 2010; note: % of control where 0% means no effect; nearly all actives have a fitted effect of over 60% in size
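Steps: seed 1500 Huh7 Rab9-luc cells per well, rest 2 h at 37 °C; add compound in DMSO; incubate 24 h; add luciferase reagent, 10 min ambient; read luminescence.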
NPC1 promoter act – qHTS Assay for NPC1 Promoter Activators | Huh7 NPC1 promoter luciferase reporter, 24 h | Potency, µM (doses to about 9.22 µM), for inactives: at the top dose activation, most hits filed as activators | 320,000 compounds, 2.4% hits; note: % of control where 0% means no effect; nearly all actives have a fitted effect of over 60% in size
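Luciferase expression driven by the NPC1 promoter was measured in stably transfected Huh7 cells after a 24 h compound incubation, using a luciferase reagent and a luminescence read.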
ELG1 genotoxic – qHTS screen for small molecules that induce genotoxicity in human embryonic kidney (HEK293T) cells expressing luciferase-tagged ELG1; HEK293T ELG1-luciferase reporter, luminescence, 16 h; Potency, µM (series often up to 46 µM), inactives show at the highest dose activity change, positive = activation, usual class: activators; 330,000 compounds, 1.3% hits; note: % of control where 0% means no effect; nearly all actives have a fitted effect of over 60% in size
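Cells (2,000/well) expressing the ELG1-luciferase fusion are dosed by pin tool and kept 16 hr at 37 °C, 5% CO2. Signal comes from ONE-Glo luciferase reagent after 30 min at room temperature.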
SMN2 splice enh – qHTS Assay for Enhancers of SMN2 Splice Variant Expression. HEK293 SMN2-luciferase splicing reporter, luminescence, 30-36 h. 210,000 compounds, 2.8% hits. AID 1458, 2008. Potency, µM (doses to about 46.1 µM), without a hit: at the top dose activity change, positive = activation, most hits filed as activators; note: % of control where 0% means no effect; nearly all actives have a fitted effect of over 55% in size
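HEK293 cells carry an SMN2 […]–luciferase reporter in which exon 7 inclusion puts luciferase in frame. Cells were plated 10-12 h before compound addition, then incubated 30-36 h at 37C. ONE-Glo luminescence was read; sodium butyrate at 4.5 mM final served as control.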
FLuc modulator – qHTS profiling assay for firefly luciferase inhibitor/activator using purifed enzyme and Km concentrations of substrates (counterscreen for miR-21 project); Luciferin 4-monooxygenase (Photinus pyralis), P08659; purified FLuc, Km substrates, luminescence inhibition; Potency, µM (doses to about 57.5 µM), for the others: at the top dose activity change, negative = inhibition, hits mostly inhibitors; 360,000 compounds, 6.9% hits; AID 588342, 2011;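 note: plate controls were vehicle for no effect and reference inhibitor for full effect; nearly all actives have a fitted effect of over 55% in size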
Target sequence (P08659 whole entry, looked up): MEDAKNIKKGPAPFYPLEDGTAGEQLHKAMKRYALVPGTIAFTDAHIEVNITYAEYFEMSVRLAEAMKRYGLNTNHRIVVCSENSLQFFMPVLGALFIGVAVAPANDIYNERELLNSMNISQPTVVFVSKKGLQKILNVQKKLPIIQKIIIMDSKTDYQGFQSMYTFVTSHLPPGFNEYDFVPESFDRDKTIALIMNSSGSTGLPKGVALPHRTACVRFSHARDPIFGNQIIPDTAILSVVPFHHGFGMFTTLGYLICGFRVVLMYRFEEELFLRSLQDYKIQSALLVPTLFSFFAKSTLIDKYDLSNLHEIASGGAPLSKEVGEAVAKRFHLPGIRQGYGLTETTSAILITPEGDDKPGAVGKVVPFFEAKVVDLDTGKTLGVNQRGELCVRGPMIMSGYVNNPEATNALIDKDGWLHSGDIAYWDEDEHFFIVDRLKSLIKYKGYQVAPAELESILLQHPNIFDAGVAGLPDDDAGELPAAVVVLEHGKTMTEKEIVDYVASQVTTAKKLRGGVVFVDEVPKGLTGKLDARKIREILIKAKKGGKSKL
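Biochemical qHTS of compounds, final roughly 60 µM downward over six points, against 10 nM purified firefly luciferase using Km concentrations of substrates (10 uM D-luciferin, 10 uM ATP) in Tris acetate pH 7.5 buffer; luminescence output.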
* hit, by the source's call; ? = inconclusive; / = no result given; [ ] = remark or other dose. Shown are actives, neighbours in structure and some others; about 7.5% of the full set was active somewhere. Calls come from the whole dose curve; as a rule, active = well fitted curve in the direction sought with a large enough effect; inconclusive = small, poorly fitted or top-dose-only effect, or another doubt; inactive = no such curve, though single readings can be large; an effect the other way counts as inactive or inconclusive. Potency is the fitted concentration of half-maximal effect.

SMILES	KinaseGlo FLuc	Rab9 promoter act	NPC1 promoter act	ELG1 genotoxic	SMN2 splice enh	FLuc modulator
CC(=O)c1ccc(N2CCN(c3ncnc4c3nc3n4CCCC3)CC2)cc1	/	/	/	/	/	-3%
CCc1ccccc1NC(=O)C1CCN(c2nc3ccccc3[nH]2)CC1	/	/	/	/	/	6%
O=C(CC(=O)c1ccccc1)Nc1cccnc1Cl	-6%	?	?	?	13µM*	12µM*
Cc1ccc(S(=O)(=O)c2cnc(SC(C)C(=O)Nc3ccccc3)[nH]c2=O)cc1 (stereo unspecified)	/	/	/	/	1%	?
COc1cccc(NC(=O)CN(C)C(=O)c2cc(-c3ccc(C)o3)nc3ccccc23)c1	/	0%	5%	-5%	/	11µM*
N#Cc1c(-n2ncnc2-c2ccccc2C(F)(F)F)sc2c1CCCCC2	/	/	/	/	-8%	0.24µM*
Cc1cc(C)n(Cc2cc(C(=O)O)c3ccccc3n2)n1	1%	-3%	1%	2%	-6%	-1%
O=C(O)c1cccc(C(=O)Nc2cccc(NC(=O)C3CCCO3)c2)c1 (stereo unspecified)	-7%	22%	20%	-6%	/	2.1µM*
CC(=O)c1ccc(N2CCN(C(=O)CCC(=O)Nc3ccc4nc(N5CCN(C)CC5)cc(C)c4c3)CC2)cc1	/	1%	4%	-5%	/	-17%
Cc1ccc2nc(SCc3cccc([N+](=O)[O-])c3)nc(C)c2c1	-1%	2%	0%	1%	-9%	-16%
NS(=O)(=O)c1ccc(NC(=O)c2csnn2)cc1	/	/	/	/	/	-13%
CCOC(=O)C1CCN(C(=O)CNC(=O)c2nn(-c3ccc(OC)cc3OC)c(=O)c3ccccc23)CC1	/	13%	4%	10%	/	9.5µM*
O=C(Nc1ccc2c(c1)OCCO2)c1coc2ccccc2c1=O	8.9µM*	10%	-1%	?	9%	0.76µM*
Cc1cccn2c(=O)nc(SCC(=O)c3ccc(Cl)cc3)nc12	/	-6%	-3%	?	/	1%
COc1cccc(CNC(=O)Cn2c(=O)n3nc(-c4cccc(C)c4)nc3c3ccccc32)c1	/	/	/	/	/	-2%
CCCCCCOc1ccc(C2C(=O)N(C3CCCCC3)CC(=O)N2C2CCCCC2)cc1 (stereo unspecified)	/	/	/	/	/	-3%
c1csc(-c2nnc(N3CCCCCC3)c3ccccc23)c1	/	10%	4%	1%	/	3µM*
O=C1NC(=O)/C(=C/c2cc3c(cc2Br)OCO3)S1	/	3%	-3%	1%	/	?
Cc1cc(-c2cccc([N+](=O)[O-])c2)nc2ccc3ccccc3c12	2%	?	?	9%	-14%	2.7µM*
COc1ccccc1/C=C/C(=O)/C=C/c1ccccc1O	/	-42%	-37%	-15%	/	3.4µM*
COc1cc(/C=N/N=C(/C(=O)c2ccccc2)c2ccccc2)cc(OC)c1O	1%	-3%	2%	-6%	-16%	1%
O=C(NC1CCCN(Cc2ccccc2F)C1)c1cccs1 (stereo unspecified)	/	3%	0%	-2%	/	-3%
O=C(NNC(=S)Nc1ccc(F)cc1)c1cccc([N+](=O)[O-])c1	/	0%	1%	2%	/	-9%
COc1cccc(C(=O)NC(=S)Nc2ccc(N(C)C)cc2)c1	0%	3.5µM*	?	?	11µM*	12µM*
CCC(=O)C1CCCN(C(=O)CCc2nnc(-c3ccc(C(C)=O)s3)o2)C1 (stereo unspecified)	/	?	?	?	/	11µM*
CCOc1ccccc1C(=O)NC(C(=O)Nc1cccnc1)C(C)C (stereo unspecified)	0%	-6%	1%	-3%	12%	2%
